According to PubChem BioAssay (Tox21):
Values joined by “and” are separate entries in the source; they are usually repeats but may differ in a detail not shown here. Equal entries are not always repeated. Results filed as inconclusive are left out. Entries that show only a call come without a potency. Some compounds were tested as several samples or in several runs, with calls that do not always agree. Active and inactive are the calls of the source. Unless noted, calls follow the shape of the dose curve; as a rule, active = well fitted curve in the direction sought with a large enough effect in the repeat runs; inconclusive = weak or mixed curves; inactive = no such curve, though single readings can be large; an effect the other way counts as inactive or inconclusive.

Assays:
[1] = qHTS assay to identify small molecule antagonists of the glucocorticoid receptor (GR) signaling pathway - cell viability counter screen (AID 720693); also: nearly all actives have a fitted effect of over 55% in size; also: potency is read from the fitted curve at half-maximal effect
[2] = qHTS assay for identifying genotoxic compounds that show differential cytotoxicity against isogenic chicken DT40 cell lines with known DNA damage response pathways - wild type cell line (AID 743012); also: nearly all actives have a fitted effect of over 60% in size; also: potency is read from the fitted curve at half-maximal effect
Method in brief: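 Quantitative HTS on parental DT40 cells: 40 h compound treatment at 37 C/5% CO2, with viability then determined by CellTiter-Glo luminescence. Values serve as the DNA repair-proficient reference for differential cytotoxicity.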

[3] = qHTS assay for identifying genotoxic compounds that show differential cytotoxicity against isogenic chicken DT40 cell lines with known DNA damage response pathways - Rad54/Ku70 mutant cell line (AID 743015); also: nearly all actives have a fitted effect of over 60% in size; also: potency is read from the fitted curve at half-maximal effect
[4] = qHTS assay to identify small molecule antagonists of the androgen receptor (AR) signaling pathway - cell viability counter screen (AID 743033; also: nearly all actives have a fitted effect of over 45% in size; also: potency is read from the fitted curve at half-maximal effect)
[5] = qHTS assay to identify small molecule antagonists of the androgen receptor (AR) signaling pathway using the MDA cell line - cell viability counter screen (AID 743041; also: nearly all actives have a fitted effect of over 45% in size; also: potency is read from the fitted curve at half-maximal effect)
Method in brief: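 Same-well cytotoxicity was assessed by CellTiter-Fluor in MDA-kb2 AR-luc cells after 16 h of compound treatment under R1881 agonism.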

[6] = qHTS assay to identify small molecule antagonists of the thyroid receptor (TR) signaling pathway - cell viability counter screen (AID 743064); also: nearly all actives have a fitted effect of over 50% in size; also: potency is read from the fitted curve at half-maximal effect
Method in brief: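 In rat pituitary GH3.TRE-Luc reporter cells co-exposed to compound and 1 nM T3 for 23.5 h, cytotoxicity was assessed with CellTiter-Fluor in the same wells, read by fluorescence.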

[7] = system: thyroid hormone receptor (rat, GH3 cells); experiment: qHTS assay to identify small molecule agonists of the thyroid receptor (TR) signaling pathway (AID 743066; calls by dose curve)
[8] = biological target: Estrogen receptor (Homo sapiens) (UniProt P03372); experiment: qHTS assay to identify small molecule antagonists of the estrogen receptor alpha (ER-alpha) signaling pathway (AID 743069; active = well fitted curve in the direction sought with a large enough effect in the signal ratio in the repeat runs, not every such curve was filed as active; the % refers to the signal ratio)
Chain of Estrogen receptor (Homo sapiens) (P03372 whole entry, looked up): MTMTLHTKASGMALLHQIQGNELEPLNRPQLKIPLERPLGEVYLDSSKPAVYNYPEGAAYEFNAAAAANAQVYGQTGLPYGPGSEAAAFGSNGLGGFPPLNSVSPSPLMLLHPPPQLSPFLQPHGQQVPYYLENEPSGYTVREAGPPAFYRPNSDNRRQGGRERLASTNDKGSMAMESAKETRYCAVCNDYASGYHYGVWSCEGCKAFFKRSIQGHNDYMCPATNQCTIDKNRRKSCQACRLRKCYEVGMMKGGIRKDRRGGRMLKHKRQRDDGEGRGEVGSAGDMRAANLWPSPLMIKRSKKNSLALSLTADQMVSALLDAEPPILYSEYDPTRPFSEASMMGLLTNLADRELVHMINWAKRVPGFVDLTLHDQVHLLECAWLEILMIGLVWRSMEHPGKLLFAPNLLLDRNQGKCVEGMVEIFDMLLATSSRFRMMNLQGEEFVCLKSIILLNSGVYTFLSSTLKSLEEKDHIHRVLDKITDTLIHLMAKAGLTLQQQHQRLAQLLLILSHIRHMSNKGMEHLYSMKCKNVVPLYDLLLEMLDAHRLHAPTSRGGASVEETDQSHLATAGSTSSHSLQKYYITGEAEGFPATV
Method in brief: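 Reporter cells (ER-alpha-bla, HEK293 background) are conditioned overnight in stripped-serum medium (2% charcoal-stripped FBS). Compound and 17beta-estradiol exposure runs 18 hr at 37C, 5% CO2.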

[9] = qHTS assay to identify small molecule antagonists of the estrogen receptor alpha (ER-alpha) signaling pathway - cell viability counter screen (AID 743074; calls by dose curve;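 also: HEK293 cells carrying ER-alpha-UAS-bla reporter stimulated with 17beta-estradiol; nearly all actives have a fitted effect of over 45% in size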; also: potency is read from the fitted curve at half-maximal effect)
[10] = biological target: Estrogen receptor (Homo sapiens) (UniProt P03372); experiment: qHTS assay to identify small molecule agonists of the estrogen receptor alpha (ER-alpha) signaling pathway (AID 743075; calls by dose curve;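 also: HEK293 GripTite cells with ER-alpha and UAS-driven beta-lactamase reporter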)
[11] = qHTS assay to identify small molecule antagonists of the estrogen receptor alpha (ER-alpha) signaling pathway using the BG1 cell line (AID 743080; calls by dose curve;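 also: BG1 cells stimulated with 17beta-estradiol alongside compound; series mostly up to about 70 µM; nearly all actives have a fitted effect of over 25% in size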)
Method in brief: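 BG1-Luc-4E2 cells (endogenous full-length ER-alpha, 4xERE luciferase) hormone-starved 5 days in charcoal-stripped FBS, plated 4,000/well for 24 h, then compound plus 17beta-estradiol for 21.5 h at 37 C; ONE-Glo luminescence read.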

[12] = qHTS assay to identify small molecule antagonists of the estrogen receptor alpha (ER-alpha) signaling pathway using the BG1 cell line - cell viability counter screen (AID 743081);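 also: compound given together with 17beta-estradiol as the ER stimulus; series mostly up to about 70 µM; nearly all actives have a fitted effect of over 45% in size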
Aromatase (Homo sapiens) = Aromatase (Homo sapiens) (UniProt P11511); experiment: qHTS assay to identify aromatase inhibitors (AID 743083); also: nearly all actives have a fitted effect of over 55% in size; also: potency is read from the fitted curve at half-maximal effect
Chain of Aromatase (Homo sapiens) (P11511 whole entry, looked up): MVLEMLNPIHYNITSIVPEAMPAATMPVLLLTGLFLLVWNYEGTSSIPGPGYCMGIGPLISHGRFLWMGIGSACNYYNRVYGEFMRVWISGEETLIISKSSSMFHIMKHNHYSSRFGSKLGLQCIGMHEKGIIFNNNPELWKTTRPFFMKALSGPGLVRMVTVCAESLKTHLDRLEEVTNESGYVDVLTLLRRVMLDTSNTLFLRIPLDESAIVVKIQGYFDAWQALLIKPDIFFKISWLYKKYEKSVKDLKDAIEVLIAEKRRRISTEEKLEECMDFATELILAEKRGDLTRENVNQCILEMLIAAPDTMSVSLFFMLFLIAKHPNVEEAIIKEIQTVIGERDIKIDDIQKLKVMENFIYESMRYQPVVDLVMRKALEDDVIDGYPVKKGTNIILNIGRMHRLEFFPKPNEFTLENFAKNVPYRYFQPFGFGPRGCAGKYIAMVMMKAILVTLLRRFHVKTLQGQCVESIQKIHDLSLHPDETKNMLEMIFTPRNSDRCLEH

[13] = biological target: Androgen receptor (Homo sapiens) (UniProt P10275); experiment: qHTS assay to identify small molecule antagonists of the androgen receptor (AR) signaling pathway (AID 743035; active = well fitted inhibition curve with a large enough effect in the signal ratio in the repeat runs, not every such curve was filed as active; the % refers to the signal ratio; also: potency is read from the fitted curve at half-maximal effect)
Chain of Androgen receptor (Homo sapiens) (P10275 whole entry, looked up): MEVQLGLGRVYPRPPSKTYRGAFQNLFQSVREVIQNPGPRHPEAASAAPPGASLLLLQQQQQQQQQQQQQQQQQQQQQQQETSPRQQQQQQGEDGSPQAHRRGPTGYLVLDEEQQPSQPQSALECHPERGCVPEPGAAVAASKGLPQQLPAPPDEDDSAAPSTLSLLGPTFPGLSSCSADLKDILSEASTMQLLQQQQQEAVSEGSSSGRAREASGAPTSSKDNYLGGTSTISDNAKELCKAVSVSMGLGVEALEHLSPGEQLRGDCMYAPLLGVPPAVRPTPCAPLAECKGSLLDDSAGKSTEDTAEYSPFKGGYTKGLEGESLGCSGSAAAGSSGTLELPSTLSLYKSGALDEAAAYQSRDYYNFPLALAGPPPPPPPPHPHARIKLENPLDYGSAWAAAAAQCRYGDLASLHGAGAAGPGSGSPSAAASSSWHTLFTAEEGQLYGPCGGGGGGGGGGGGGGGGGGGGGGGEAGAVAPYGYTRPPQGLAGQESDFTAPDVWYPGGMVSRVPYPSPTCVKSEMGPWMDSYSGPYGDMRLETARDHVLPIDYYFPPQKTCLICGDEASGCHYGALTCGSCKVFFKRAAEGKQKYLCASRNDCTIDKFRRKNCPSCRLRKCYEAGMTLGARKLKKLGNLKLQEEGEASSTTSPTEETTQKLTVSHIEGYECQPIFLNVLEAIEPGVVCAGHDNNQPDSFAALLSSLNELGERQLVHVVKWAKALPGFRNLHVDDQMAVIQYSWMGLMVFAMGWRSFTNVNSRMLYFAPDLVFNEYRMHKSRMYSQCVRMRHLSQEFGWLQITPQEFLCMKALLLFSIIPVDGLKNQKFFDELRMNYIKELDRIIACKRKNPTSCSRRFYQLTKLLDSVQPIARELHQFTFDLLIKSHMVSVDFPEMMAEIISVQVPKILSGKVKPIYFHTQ
Method in brief: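 Cell line: GeneBLAzer AR-UAS-bla GripTite (HEK293). Stimulus: R1881 added after compound. Exposure: 16 h, 37C, 5% CO2. Readout: LiveBLAzer B/G FRET fluorescence after 2 h at room temperature.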

[14] = biological target: Androgen receptor (Homo sapiens) (UniProt P10275); experiment: qHTS assay to identify small molecule agonists of the androgen receptor (AR) signaling pathway using the MDA cell line (AID 743040; also: nearly all actives have a fitted effect of over 20% in size; also: potency is read from the fitted curve at half-maximal effect)
Method in brief: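 Human breast carcinoma MDA-kb2 reporter cells (MMTV-luc, AR/GR elements) were treated for 16 h at 37C in 0% CO2 following a 5 h settling period. Signal was quantified by ONE-Glo luminescence.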

[15] = biological target: Androgen receptor (Homo sapiens) (UniProt P10275); experiment: qHTS assay to identify small molecule antagonists of the androgen receptor (AR) signaling pathway using the MDA cell line (AID 743042; also: nearly all actives have a fitted effect of over 55% in size)
Method in brief: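 MDA-kb2 breast carcinoma cells carrying MMTV-luciferase (AR/GR responsive) were co-treated with compounds and the agonist R1881 for 16 h at 37C. Inhibition read as ONE-Glo luminescence; CellTiter-Fluor fluorescence measured in parallel for cytotoxicity.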

[16] = qHTS assay to identify small molecule antagonists of the thyroid receptor (TR) signaling pathway (AID 743065); also: nearly all actives have a fitted effect of over 55% in size; also: potency is read from the fitted curve at half-maximal effect
Method in brief: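 GH3.TRE-Luc rat pituitary cells (two TREs driving luciferase) were dosed with compound, then stimulated with 1 nM T3 (final) for 23.5 h at 37 C. ONE-Glo luminescence was the read-out, with CellTiter-Fluor fluorescence as the cytotoxicity counter-screen.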

[17] = biological target: Estrogen receptor (Homo sapiens) (UniProt P03372); experiment: qHTS assay to identify small molecule agonists of the estrogen receptor alpha (ER-alpha) signaling pathway using the BG1 cell line (AID 743079); also: nearly all actives have a fitted effect of over 20% in size
[18] = qHTS assay for identifying genotoxic compounds that show differential cytotoxicity against isogenic chicken DT40 cell lines with known DNA damage response pathways - Rev3 mutant cell line (AID 743014); also: nearly all actives have a fitted effect of over 55% in size; also: potency is read from the fitted curve at half-maximal effect
[19] = biological target: Androgen receptor (Homo sapiens) (UniProt P10275); experiment: qHTS assay to identify small molecule agonists of the androgen receptor (AR) signaling pathway (AID 743036; active = well fitted activation curve with a large enough effect in the signal ratio in the repeat runs, with a control signal flat, not every such curve was filed as active; the % refers to the signal ratio)
Method in brief: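 Cell-based FRET reporter assay: HEK293 line with a UAS-beta-lactamase construct, compounds added in DMSO, 16 h exposure at 37C, then 2 h substrate step at room temperature and fluorescence intensity read.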

| Compound | Potency [1] | Potency [2] | Potency [3] | Potency [4] | Potency [5] | Potency [6] | Potency [7] | Potency [8] | Potency [9] | Potency [10] | Potency [11] | Potency [12] | Potency (Aromatase (Homo sapiens)) | Potency [13] | Potency [14] | Potency [15] | Potency [16] | Potency [17] | Potency [18] | Potency [19] |
| --- | --- | --- | --- | --- | --- | --- | --- | --- | --- | --- | --- | --- | --- | --- | --- | --- | --- | --- | --- | --- |
| N#Cc1c(N(CC(=O)O)CC(=O)O)sc(C(=O)O)c1CC(=O)O | inactive | inactive | inactive | inactive | inactive | inactive | inactive | inactive | inactive | inactive | inactive | inactive | inactive |  |  |  |  |  |  |  |
| c1ccc2c(c1)OCC(CN1CCCCC1)O2 (configuration not stated) | inactive | inactive |  | inactive | inactive | inactive | inactive | inactive | inactive | inactive | inactive | inactive | inactive | inactive | inactive | inactive | inactive | inactive |  |  |
| c1ccc(-c2ccc(C(c3ccccc3)n3ccnc3)cc2)cc1 (configuration not stated) | inactive | 10.6 µM (active) | 11.9 µM (active) | inactive | inactive |  |  |  | inactive |  |  | inactive | 0.75 µM (active) |  |  |  |  | inactive |  |  |
| NCCCC(=O)O | inactive | inactive | inactive | inactive | inactive |  | inactive | inactive | inactive | inactive | inactive | inactive | inactive |  |  |  | inactive | inactive |  |  |
| CCOc1cc(CC(=O)N[C@@H](CC(C)C)c2ccccc2N2CCCCC2)ccc1C(=O)O | inactive |  | inactive | inactive | inactive | inactive | inactive |  | inactive |  |  |  | inactive | inactive | 11.4 µM (active) | inactive | inactive |  | inactive | inactive |
| CN(C/C=C/c1ccccc1)Cc1cccc2ccccc12 | inactive | 26.6 µM (active) | 26.6 µM (active) | inactive | inactive |  | inactive | inactive | inactive | inactive | inactive | inactive | inactive |  |  |  |  | inactive |  |  |
| CC[N+](CC)(CC)CCC(O)(c1ccccc1)C1CCCCC1 (configuration not stated) | inactive | inactive | inactive | inactive | inactive |  |  |  | inactive |  |  |  | inactive |  |  |  |  |  |  |  |
| CO/N=C(\C(=O)N[C@@H]1C(=O)N2C(C(=O)O)=C(CSc3nc(C)c(CC(=O)O)s3)CS[C@H]12)c1csc(N)n1 | inactive | inactive | inactive | inactive | inactive | inactive | inactive | inactive | inactive | inactive | inactive | inactive | inactive |  |  |  |  | inactive |  |  |
| CCOc1ccc(NC(=S)Nc2ccc(OCC)cc2)cc1 | inactive | inactive |  | inactive | inactive | inactive | inactive | inactive | inactive | inactive | inactive | inactive | inactive |  |  |  | inactive | inactive |  |  |
| CC[C@H](C)C(=O)O[C@H]1CCC=C2C=C[C@H](C)[C@H](CC[C@@H]3C[C@@H](O)CC(=O)O3)[C@H]21 | inactive | 2.98 µM (active) | 11.9 µM (active) |  | inactive |  | inactive |  | inactive | inactive |  | inactive |  | 15.1 µM (active) | inactive | inactive |  | inactive |  | inactive |
| C/C(=C(/CCO)SSCC1CCCO1)N(C=O)Cc1cnc(C)nc1N (configuration not stated) | inactive | 23.7 µM (active) and 11.9 µM (active) | 26.6 µM (active) | inactive | inactive | inactive | inactive | inactive | inactive | inactive | inactive | inactive | inactive and 29.8 µM (active) |  |  |  |  | inactive |  |  |
| CC(C)c1ncc([N+](=O)[O-])n1C | inactive | inactive | inactive |  | inactive | inactive | inactive |  | inactive |  |  | inactive | inactive | inactive | inactive | inactive |  |  |  |  |
| CC/C=C\C/C=C\C/C=C\C/C=C\C/C=C\C/C=C\CCC(=O)O | inactive | 26.6 µM (active) |  | inactive | inactive | inactive | inactive | inactive | inactive | inactive | inactive | inactive | inactive |  |  |  |  | inactive |  |  |
| O=C1OC(=O)c2cc(-c3ccc4c(c3)C(=O)OC4=O)ccc21 | inactive | 17.2 µM (active) | 54.5 µM (active) |  | inactive |  | inactive | inactive |  | inactive | inactive | inactive | inactive |  |  |  | inactive | inactive |  |  |
| CC[C@H]1OC(=O)[C@H](C)C(=O)[C@H](C)[C@@H](O[C@@H]2O[C@H](C)C[C@H](N(C)C)[C@H]2O)[C@](C)(OC)C[C@@H](C)C(=O)[C@H](C)[C@H]2N(CCCCn3cnc(-c4cccnc4)c3)C(=O)O[C@]12C | inactive | 4.22 µM (active) | 6.68 µM (active) | inactive |  | inactive | inactive | inactive | inactive | inactive |  | inactive | inactive |  |  |  | inactive | inactive |  |  |
| CC[C@@H](C(=O)[C@@H](C)[C@@H](O)[C@H](C)CCc1ccc(C)c(O)c1C(=O)O)[C@H]1O[C@](CC)([C@H]2CC[C@](O)(CC)[C@H](C)O2)C[C@@H]1C | 23.9 µM (active) |  | 6.68 µM (active) | 6.74 µM (active) | 11.1 µM (active) | 3.35 µM (active) | inactive |  | 19 µM (active) | inactive |  |  | inactive | 15.1 µM (active) | 1.88 µM (active) | inactive | 1.33 µM (active) | inactive | 4.73 µM (active) |  |
